Source: PubChem BioAssay (NCI)
Compounds without any hit were thinned out: in the full panel of roughly 79,000, 15% have a hit. Activity calls are given as the source filed them. Rule as the data show it: active = growth inhibition above about 70%; inactive = the rest.

Columns and labels:
[1] = NCI Yeast Anticancer Drug Screen. Data for the rad52 strain (AID 147);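 also: 0% = growth of vehicle-treated control cultures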; conditions: S. cerevisiae rad52 mutant growth inhibition, stronger effect = higher value
How it was run: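 Vehicle-treated cultures served as the reference for growth inhibition of compound-exposed yeast bearing a DNA repair mutation.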

[2] = NCI Yeast Anticancer Drug Screen. Data for the wt1 strain (AID 149);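 also: 0% = growth of vehicle-treated wt1 cultures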; conditions: S. cerevisiae wt1 strain (SPY 50644) growth inhibition, stronger effect = higher value
How it was run: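 Growth inhibition read against vehicle controls after compound exposure of the wt1 yeast strain.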

[3] = NCI Yeast Anticancer Drug Screen. Data for the rad50EPP+ strain (AID 151);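 also: 0% = growth of vehicle-treated control cultures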; conditions: S. cerevisiae rad50 mutant strain, stronger effect = higher value
How it was run: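 In this screen, rad50EPP+ yeast were exposed to compounds. Growth inhibition was scored against vehicle-treated controls.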

[4] = NCI Yeast Anticancer Drug Screen. Data for the rad50 strain (AID 155);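 also: 0% = growth of vehicle-only cultures of the same strain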; conditions: S. cerevisiae rad50 strain growth inhibition, stronger effect = higher value
How it was run: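 Readout: growth inhibition relative to vehicle-treated cultures. Compound exposure was carried out in a genetically defined yeast strain deficient in DNA damage repair.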

[5] = NCI Yeast Anticancer Drug Screen. Data for the mec2-1 strain (AID 157); conditions: S. cerevisiae mec2-1 strain, stronger effect = higher value
How it was run: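 Vehicle-treated cultures served as reference for growth inhibition of compound-exposed mec2-1 yeast.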

[6] = NCI Yeast Anticancer Drug Screen. Data for the rad14 strain (AID 159);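 also: 0% = growth of vehicle-treated control cultures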; conditions: S. cerevisiae rad14 strain growth inhibition, stronger effect = higher value
How it was run: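 Growth inhibition vs vehicle controls; genetically altered yeast strain (DNA damage repair defect) treated with test compounds.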

[7] = NCI Yeast Anticancer Drug Screen. Data for the sgs1 mgt1 strain (AID 161);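 also: 0% = growth of cultures given vehicle only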; conditions: S. cerevisiae sgs1 mgt1 strain, stronger effect = higher value
How it was run: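 Genetically altered yeast, compound exposure, growth inhibition relative to vehicle.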

[8] = NCI Yeast Anticancer Drug Screen. Data for the CLN2oe strain (AID 163);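 also: 0% = growth of vehicle-only control cultures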; conditions: S. cerevisiae CLN2oe strain, stronger effect = higher value
How it was run: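 Inhibition relative to vehicle-treated yeast is reported. Cells: strain with genetic alteration in cell-cycle control, grown with compound.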

[9] = NCI Yeast Anticancer Drug Screen. Data for the cln2 rad14 strain (AID 165);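 also: 0% = growth equal to vehicle treated cultures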; conditions: S. cerevisiae cln2 rad14 strain, stronger effect = higher value
How it was run: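 Each compound was tested on cln2 rad14 yeast. Inhibition of growth was calculated against vehicle-exposed controls.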

[10] = NCI Yeast Anticancer Drug Screen. Data for the bub3 strain (AID 167); conditions: S. cerevisiae bub3 mutant strain, stronger effect = higher value
How it was run: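 Readout: yeast growth inhibition, expressed relative to vehicle-only wells. The test organism is a mutant strain from a panel with lesions in DNA repair or checkpoint genes.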

[11] = NCI Yeast Anticancer Drug Screen. Data for the wt2 strain (AID 169);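 also: 0% = growth of vehicle-treated yeast cultures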; conditions: S. cerevisiae wt2 strain growth inhibition, stronger effect = higher value
How it was run: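 Inhibition of yeast growth was determined after compound treatment, normalised to controls receiving only vehicle.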

[12] = NCI Yeast Anticancer Drug Screen. Data for the mlh1 strain (AID 171);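 also: 0% = growth of vehicle-treated control cultures of the same strain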; conditions: S. cerevisiae mlh1 strain growth inhibition, stronger effect = higher value
How it was run: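 Vehicle-normalised growth inhibition of a repair- or checkpoint-altered yeast strain following compound treatment.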

[13] = NCI Yeast Anticancer Drug Screen. Data for the sgs1 strain (AID 173);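 also: 0% = growth of vehicle-only control cultures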; conditions: S. cerevisiae sgs1 mutant, stronger effect = higher value
How it was run: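 Screen format: yeast with repair or checkpoint alterations, compound exposure, growth read relative to vehicle.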

[14] = NCI Yeast Anticancer Drug Screen. Data for the rad18 strain (AID 177); conditions: S. cerevisiae rad18 mutant growth inhibition, stronger effect = higher value
How it was run: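 Test articles were incubated with altered yeast defective in DNA damage repair. Results are given as inhibition of growth versus vehicle.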

[15] = NCI Yeast Anticancer Drug Screen. Data for the mlh1 rad18 strain (AID 175); conditions: S. cerevisiae mlh1 rad18 strain growth inhibition, stronger effect = higher value
How it was run: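 Vehicle-treated cultures served as the reference for growth inhibition in a yeast strain carrying DNA damage repair alterations exposed to each compound.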

[16] = at 5.0 µM (retest, dose inferred, filed as 0.5)
[17] = at 50.0 µM (retest, dose inferred, filed as 5.0)

Measured: growth inhibition

COC(=O)c1ccc2c(c1)Cc1ccccc1-2
inactive: [1]; at 1.2 µM -1% | [1]; at 3.7 µM 5% | [1]; at 11.0 µM 11% | [1]; at 33.0 µM 19% | [1]; at 100.0 µM 28% | [2]; at 1.2 µM -3% | [2]; at 3.7 µM -5% | [2]; at 11.0 µM -3% | [2]; at 33.0 µM -2% | [2]; at 100.0 µM -2% | [3]; at 1.2 µM 2% | [3]; at 3.7 µM 10% | [3]; at 11.0 µM 25% | [3]; at 33.0 µM 39% | [3]; at 100.0 µM 43% | [4]; at 1.2 µM 2% | [4]; at 3.7 µM 10% | [4]; [16] 0% | [4]; at 11.0 µM 13% | [4]; at 33.0 µM 12% | [4]; [17] -11% | [4]; at 100.0 µM 32% | [5]; at 1.2 µM -4% | [5]; at 3.7 µM 1% | [5]; [16] -12% | [5]; at 11.0 µM -12% | [5]; at 33.0 µM -3% | [5]; [17] -4% | [5]; at 50.0 µM 39% | [5]; at 100.0 µM 1% | [6]; at 1.2 µM -3% | [6]; at 3.7 µM -6% | [6]; at 11.0 µM -4% | [6]; at 33.0 µM -3% | [6]; at 100.0 µM -6% | [7]; [16] -5% | [7]; [17] -4% | [7]; at 50.0 µM 46.9% | [8]; at 1.2 µM -1% | [8]; at 3.7 µM 0% | [8]; at 11.0 µM -4% | [8]; at 33.0 µM -3% | [8]; at 100.0 µM -11% | [9]; [16] 35% | [9]; [17] 0% | [9]; at 50.0 µM 29.4% | [10]; at 1.2 µM -7% | [10]; at 3.7 µM -7% | [10]; [16] 0% | [10]; at 11.0 µM 3% | [10]; at 33.0 µM 3% | [10]; [17] -1% | [10]; at 50.0 µM 41.2% | [10]; at 100.0 µM 19% | [11]; at 1.2 µM -3% | [11]; at 3.7 µM -2% | [11]; at 11.0 µM -4% | [11]; at 33.0 µM 3% | [11]; at 100.0 µM 28% | [12]; at 1.2 µM -3% | [12]; at 3.7 µM 9% | [12]; at 11.0 µM 2% | [12]; at 33.0 µM -11% | [12]; at 100.0 µM 8% | [13]; at 1.2 µM -3% | [13]; at 3.7 µM -4% | [13]; at 11.0 µM -1% | [13]; at 33.0 µM 3% | [13]; at 100.0 µM 17% | [14]; at 1.2 µM -1% | [14]; at 3.7 µM 1% | [14]; at 11.0 µM 6% | [14]; at 33.0 µM 4% | [14]; at 100.0 µM 9%
active: [4]; at 50.0 µM 72.5%

CC(=O)CC(=O)/C=C/c1cccs1
active: [1]; at 100.0 µM 86% | [3]; at 33.0 µM 89% | [3]; at 100.0 µM 92% | [4]; [16] 97% | [4]; at 33.0 µM 76% | [4]; [17] 100% | [4]; at 100.0 µM 92% | [5]; [16] 94% | [5]; [17] 99% | [5]; at 100.0 µM 77% | [6]; at 100.0 µM 89% | [9]; [17] 72% | [10]; at 100.0 µM 90% | [11]; at 100.0 µM 84% | [12]; at 100.0 µM 88% | [15]; [16] 100% | [15]; [17] 100% | [14]; at 100.0 µM 88%
inactive: [1]; at 1.2 µM -15% | [1]; at 3.7 µM -8% | [1]; at 11.0 µM 6% | [1]; at 33.0 µM 26% | [2]; at 1.2 µM -25% | [2]; at 3.7 µM -23% | [2]; at 11.0 µM -22% | [2]; at 33.0 µM -19% | [2]; at 100.0 µM 59% | [3]; at 1.2 µM 7% | [3]; at 3.7 µM 0% | [3]; at 11.0 µM 33% | [4]; at 1.2 µM -3% | [4]; at 3.7 µM -5% | [4]; at 11.0 µM 18% | [4]; at 50.0 µM 68.7% | [5]; at 1.2 µM -36% | [5]; at 3.7 µM -38% | [5]; at 11.0 µM -21% | [5]; at 33.0 µM 10% | [5]; at 50.0 µM 50% | [6]; at 1.2 µM -12% | [6]; at 3.7 µM -9% | [6]; at 11.0 µM 6% | [6]; at 33.0 µM 8% | [7]; [16] -16% | [7]; [17] 44% | [7]; at 50.0 µM 51.2% | [8]; at 1.2 µM -27% | [8]; at 3.7 µM -30% | [8]; at 11.0 µM -24% | [8]; at 33.0 µM 2% | [8]; at 100.0 µM 38% | [9]; [16] 15% | [9]; at 50.0 µM 32.1% | [10]; at 1.2 µM 2% | [10]; at 3.7 µM -10% | [10]; [16] -1% | [10]; at 11.0 µM -27% | [10]; at 33.0 µM 21% | [10]; [17] 53% | [10]; at 50.0 µM 19% | [11]; at 1.2 µM -17% | [11]; at 3.7 µM -17% | [11]; at 11.0 µM -9% | [11]; at 33.0 µM -10% | [12]; at 1.2 µM -21% | [12]; at 3.7 µM -24% | [12]; at 11.0 µM -1% | [12]; at 33.0 µM 16% | [15]; at 50.0 µM 64.8% | [14]; at 1.2 µM -20% | [14]; at 3.7 µM -26% | [14]; at 11.0 µM 12% | [14]; at 33.0 µM 20%
